According to PubChem BioAssay AID1159580 (chemical genetic matrix, 2015):
Values joined by “and” are separate entries in the source; they are usually repeats but may differ in a detail not shown here. Equal entries are not always repeated. About 2,000 (36%) of roughly 5,500 compounds were called active. Roughly 18% stayed inconclusive and do not appear here. Rule as the data show it: active = normalized growth mostly below about 0.91 (no sharp cut-off); inconclusive = no clear call, values can overlap the other calls; inactive = mostly above about 0.92. The list shows a part of the results.

Assay: chemical genetic growth profiling, strain panel (AID 1159580);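 also: tested at 20 µM; growth read once vehicle control cultures reached saturation at 30 °C; 1 = growth at the plate median or of vehicle wells; lower values mean less growth of the strain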
Conditions: S. cerevisiae deletion strains, growth OD

Measured: normalized growth

c1ccc([C@H]2CN3CCSC3=N2)cc1
inactive: locus YAL013W, strain DEP1, active compounds read low 1.01 | locus YAL021C, strain ccr4, active compounds read low 1.01 | locus YAL026C, strain drs2, active compounds read low 1.01 | locus YAL030W, strain snc1, active compounds read low 1.01 | locus YBL061C, strain skt5, active compounds read low 1.01 | locus YBR009C, strain hhf1, active compounds read low 1.01 | locus YBR021W, strain FUR4, active compounds read low 0.956 | locus YBR023C, strain chs3, active compounds read low 1.01 | locus YBR171W, strain sec66, active compounds read low 1.02 | locus YBR229C, strain ROT2, active compounds read low 1.01 | locus YBR231C, strain swc5, active compounds read low 1 | locus YBR279W, strain paf1, active compounds read low 1.02 | locus YCL011C, strain gbp2, active compounds read low 1.01 | locus YCL016C, strain dcc1, active compounds read low 1.01 | locus YCL029C, strain bik1, active compounds read low 1.01 | locus YCL061C, strain MRC1, active compounds read low 0.996 | locus YCL069W, strain vba3, active compounds read low 1 | locus YCR088W, strain abp1, active compounds read low 1 | locus YDL005C, strain med2, active compounds read low 0.976 | locus YDL035C, strain GPR1, active compounds read low 1.01 | locus YDL040C, strain nat1, active compounds read low 1.01 | locus YDL074C, strain BRE1, active compounds read low 1 | locus YDL101C, strain DUN1, active compounds read low 1 | locus YDL134C, strain PPH21, active compounds read low 1.01 | locus YDL185W, strain tfp1, active compounds read low 1.02 | locus YDL192W, strain arf1, active compounds read low 1 | locus YDR001C, strain nth1, active compounds read low 0.995 | locus YDR069C, strain doa4, active compounds read low 0.996 | locus YDR101C, strain arx1, active compounds read low 1 | locus YDR137W, strain rgp1, active compounds read low 1.04 | locus YDR150W, strain NUM1, active compounds read low 1.01 | locus YDR159W, strain sac3, active compounds read low 0.944 | locus YDR162C, strain NBP2, active compounds read low 0.999 | locus YDR195W, strain ref2 1 | locus YDR297W, strain sur2, active compounds read low 1.01 | locus YDR318W, strain mcm21, active compounds read low 0.993 | locus YDR334W, strain swr1, active compounds read low 0.984 | locus YDR335W, strain msn5, active compounds read low 0.987 | locus YDR388W, active compounds read low 1.01 | locus YDR392W, strain spt3, active compounds read low 1.01 | locus YDR502C, strain sam2, active compounds read low 0.993 | locus YEL003W, strain gim4, active compounds read low 1.01 | locus YEL037C, strain rad23, active compounds read low 1 | locus YEL061C, strain CIN8 (second series), active compounds read low 0.996 | locus YEL061C, strain CIN8, active compounds read low 1 | locus YER015W, strain faa2, active compounds read low 1.01 | locus YER016W, strain bim1, active compounds read low 1.01 | locus YER110C, active compounds read low 1.02 | locus YER111C, strain swi4, active compounds read low 1.01 | locus YER155C, strain BEM2 (second series), active compounds read low 1.01 | locus YER155C, strain BEM2, active compounds read low 0.999 | locus YER167W, strain BCK2, active compounds read low 1.01 | locus YFR010W, strain ubp6, active compounds read low 0.981 | locus YGL078C, strain dbp3, active compounds read low 1 | locus YGL086W, strain mad1, active compounds read low 1.01 | locus YGL167C, strain pmr1, active compounds read low 1 | locus YGL173C, strain kem1, active compounds read low 1.01 | locus YGL227W, strain vid30, active compounds read low 1.02 | locus YGL240W, strain doc1, active compounds read low 1 | locus YGL248W, strain PDE1, active compounds read low 1 | locus YGL253W, strain hxk2, active compounds read low 1.01 | locus YGR078C, strain PAC10, active compounds read low 1 | locus YGR135W, strain pre9, active compounds read low 0.988 | locus YGR229C, strain SMI1, active compounds read low 0.994 | locus YGR252W, strain gcn5, active compounds read low 1.02 | locus YHR013C, strain ard1, active compounds read low 1.02 | locus YHR027C, strain rpn1, active compounds read low 1.01 | locus YHR030C, strain SLT2, active compounds read low 1.01 | locus YHR079C, strain IRE1 (second series), active compounds read low 1 | locus YHR079C, strain IRE1, active compounds read low 1.03 | locus YHR094C, strain hxt1, active compounds read low 1 | locus YHR129C, strain ARP1, active compounds read low 1.03 | locus YHR142W, strain chs7, active compounds read low 1.05 | locus YHR200W, strain rpn10, active compounds read low 1 | locus YIL066C, strain RNR3, active compounds read low 1.02 | locus YIL073C, strain SPO22, active compounds read low 1.05 | locus YIL125W, strain kgd1, active compounds read low 1.01 | locus YIR030C, strain dcg1, active compounds read low 1.01 | locus YJL092W, strain hpr5, active compounds read low 1 | locus YJL095W, strain BCK1 (second series), active compounds read low 1.01 | locus YJL095W, strain BCK1, active compounds read low 1.01 and 1.05 | locus YJL115W, strain asf1, active compounds read low 0.997 | locus YJL129C, strain trk1, active compounds read low 1.02 | locus YJL134W, strain LCB3, active compounds read low 1.01 | locus YJL154C, strain vps35, active compounds read low 1.01 | locus YJL164C, strain tpk1, active compounds read low 0.983 | locus YJL166W, strain qcr8, active compounds read low 1.01 | locus YJL168C, strain set2, active compounds read low 1.01 | locus YJL187C, strain SWE1 (second series), active compounds read low 1.01 | locus YJL187C, strain SWE1, active compounds read low 1 | locus YJR043C, strain POL32, active compounds read low 1.02 | locus YJR066W, strain TOR1, active compounds read low 0.976
